High-throughput results: PubChem, National Center for Advancing Translational Sciences (NCATS)
In the library only some 3.5% were active in any assay of this set; here they are far more common.
TRb-SRC2 inh = TRbeta-SRC2 interaction inhibition; actives 0.065% (n = 280,000); P10828; Potency, µM (titrated, usually from 106 µM), usual class: inhibitors; TRbeta-SRC2 peptide binding, fluorescence polarization; receptor liganded with 1 µM T3; note: nearly all actives have a fitted effect of over 50% in size
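Quantitative HTS by FP: 0.6 uM TRb LBD, 20 nM labeled SRC2 20-mer, 1 uM T3, 5% DMSO; 5 hr ambient incubation; % activity per concentration and potencies from concentration series.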
Tau fluor counter = counter-screen for tau fibril formation inhibitors; tau K18 P301L Alexa594 fluorescence, heparin fibrillization; Potency, µM (highest dose often 57.7 µM); actives 0.93% (n = 280,000); note: nearly all actives have a fitted effect of over 55% in size
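Human tau K18 P301L (15 uM unlabeled, 0.24 uM Alexa 594-labeled) in 100 mM sodium acetate pH 7 with 20 uM heparin, 6 hr at 37 C. ThT 30 uM added, 1 hr ambient; Alexa 594 FP and total fluorescence read at 555/632 nm.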
TexasRed fluor = alters Texas Red total fluorescence, flagging assay interference; TRb/SRC2 Texas Red total fluorescence interference; actives 0.29% (n = 280,000); Potency, µM (titrated, usually from 106 µM); active = well fitted curve in either direction with a large enough effect; inconclusive = small, poorly fitted or top-dose-only effect
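Human TRβ ligand-binding domain (0.6 uM) and Texas Red SRC2 peptide (20 nM) in Tris buffer with 1 uM T3 and 5% DMSO were incubated with pinned compound for 5 hr at ambient temperature. Total fluorescence was computed as S + 2P (555/632 nm).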
Tau fibril FP = tau fibrillization inhibition (FP). P10636. K18 P301L tau heparin fibrillization, Alexa594 FP, 6 h. Potency, µM (top dose mostly 57.7 µM), most hits filed as inhibitors. actives 0.39% (n = 280,000); note: nearly all actives have a fitted effect of over 55% in size
Target sequence (P10636 561-689 P618L limits assumed): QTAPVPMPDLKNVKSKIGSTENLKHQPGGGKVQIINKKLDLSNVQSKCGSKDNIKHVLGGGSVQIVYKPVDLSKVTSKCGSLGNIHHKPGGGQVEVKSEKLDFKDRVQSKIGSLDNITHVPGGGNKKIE
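K18 P301L tau (15 uM unlabeled/0.24 uM Alexa 594-labeled, final) + compound + heparin 20 uM final; 100 mM NaOAc pH 7; 6 hr 37 C; ThT 30 uM final added, 1 hr RT; FP ex 555/em 632 nm.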
Tau ThT inhib = tau fibrillization inhibition (ThT binding) | AID 1460 | actives 2.1% (n = 270,000) | Potency, µM (doses to about 57.4 µM), usual class: inhibitors | recombinant tau K18 P301L, heparin-induced fibrillization, ThT fluorescence; note: nearly all actives have a fitted effect of over 55% in size
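ThT emission at 510 nm, taken 1 hr after adding 30 uM dye, quantifies aggregates formed when 20 uM heparin acts on human tau K18 P301L for 6 hr at 37 C.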
KDM4E inh = inhibitors of human JMJD2E histone demethylase. B2RXH2. JMJD2E catalytic domain, FDH-coupled NADH fluorescence (FDH is formaldehyde dehydrogenase). Potency, µM (titrated, usually from 57.1 µM), hits mostly inhibitors. actives 1.6% (n = 230,000). AID 2147; active = well fitted inhibition curve with a large enough effect, not every such curve was filed as active; inconclusive = small, poorly fitted or top-dose-only effect, or another doubt; inactive = no such curve, though single readings can be large or run the other way; note: nearly all actives have a fitted effect of over 50% in size
Target sequence (B2RXH2 1-337 limits assumed): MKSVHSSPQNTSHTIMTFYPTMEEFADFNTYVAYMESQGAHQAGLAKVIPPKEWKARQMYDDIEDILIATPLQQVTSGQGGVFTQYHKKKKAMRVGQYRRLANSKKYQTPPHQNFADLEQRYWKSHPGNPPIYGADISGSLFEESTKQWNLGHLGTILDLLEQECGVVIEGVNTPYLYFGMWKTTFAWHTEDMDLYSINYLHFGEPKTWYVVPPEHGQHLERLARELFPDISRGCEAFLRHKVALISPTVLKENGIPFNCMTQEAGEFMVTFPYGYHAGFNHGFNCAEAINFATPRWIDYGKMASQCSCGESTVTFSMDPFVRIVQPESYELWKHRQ
Of the large screens only hits and unclear results are named; the others gave an inactive call; [ ] = dose if it differs, or a comment. Unless noted, calls come from the whole dose curve; as a rule, active = well fitted curve in the direction sought with a large enough effect; inconclusive = small, poorly fitted or top-dose-only effect, or another doubt; inactive = no such curve, though single readings can be large; an effect the other way counts as inactive or inconclusive.

Cc1ccc(S(=O)(=O)N(C)C)cc1NC(=O)Cn1c(CN2CCOCC2)nc2ccccc2c1=O	none
C/C(=N\Nc1nc2ccccc2[nH]1)c1ccc2c(c1)OCCO2	Tau fluor counter inconclusive, Tau ThT inhib 14.1µM
CC(=O)n1cc([C@@H]2C=C(C(=O)N3CCN(Cc4ccccc4)CC3)O[C@H](OCc3ccc(CO)cc3)C2)c2ccccc21	Tau ThT inhib inconclusive, KDM4E inh 20µM
COC(=O)/C=C(\C)N=Nc1c(O)[nH]c2ccccc12	Tau ThT inhib 11µM
N#CC1=C(SCC(=O)c2ccc(Br)cc2)NC2=C(C(=O)CCC2)C1c1ccco1 (configuration not stated)	Tau fluor counter inconclusive, Tau ThT inhib 14µM
Cc1ccc(NC(=O)CN2C(=O)C(c3ccc(F)cc3)=NC23CCCCC3)c(C)c1	none (no result: KDM4E inh)
CC1=NOC(=O)/C1=C\c1ccc(-c2ccc(Cl)c(C(=O)O)c2)o1	Tau ThT inhib inconclusive, KDM4E inh inconclusive
Cn1c(Cn2c(=O)sc3ccccc32)nnc1SCC(=O)NCc1ccccc1Cl	none
Cc1onc(-c2c(F)cccc2Cl)c1C(=O)OCC(=O)NC(=O)NCC(C)C	none
CC(=O)Nc1sc2c(c1C(N)=O)CCCC2	none
CC(=O)c1cccc(Nc2nc(-c3cccc([N+](=O)[O-])c3)cs2)c1	Tau fluor counter 7.1µM[quencher], Tau ThT inhib 4µM
CC(C)O	none (no result: Tau fluor counter, Tau fibril FP, Tau ThT inhib, KDM4E inh)
CC(=O)Nc1sc(N/N=C/c2ccc(C)cc2)nc1-c1ccc(C)cc1	Tau fluor counter inconclusive, Tau ThT inhib inconclusive
O=C(COC(=O)c1ccc([N+](=O)[O-])o1)c1ccccc1	none
CCCCOc1ccc(N=Cc2cccs2)cc1	none
COc1cccc(/C=N/NC(=O)c2cc3c(OC)cccc3[nH]2)c1OC	Tau fluor counter inconclusive, Tau fibril FP inconclusive, Tau ThT inhib inconclusive, KDM4E inh inconclusive
COc1cc(/C=C2\COC/C(=C\c3ccc(O)c(OC)c3)C2=O)ccc1O	Tau fluor counter inconclusive, Tau fibril FP inconclusive, Tau ThT inhib 10µM
CCOC(=O)c1c(-c2ccccc2)csc1NC(=O)c1cc(-c2cccc(OC)c2)on1	Tau fibril FP inconclusive, Tau ThT inhib 32µM (no result: KDM4E inh)
COC(=O)c1ccccc1NC(=O)c1nc(-c2ccc(Cl)cc2)n2c1CCCCC2	TexasRed fluor 20µM[quencher] (no result: KDM4E inh)
Cc1ccc2c(c1)C1C=CCC1C(C(=O)O)N2 (configuration not stated)	Tau fluor counter inconclusive, Tau fibril FP inconclusive, Tau ThT inhib 14µM, KDM4E inh inconclusive
CC(/C=N\Nc1nnc2c(n1)[nH]c1c(C)cccc12)=C\c1ccco1	Tau fluor counter inconclusive, Tau ThT inhib 1.41µM
Cc1c(NC(=O)c2cc(-c3ccco3)on2)c(=O)n(-c2ccccc2)n1C	none
Cc1cccc(C)c1NC(=O)CN(C)S(=O)(=O)c1ccc2[nH]c3c(c2c1)CCCC3	Tau fluor counter inconclusive, TexasRed fluor 22µM[quencher] (no result: KDM4E inh)
Cc1ccc(C(=O)OCn2ncc(Cl)c(Cl)c2=O)cc1	none
CC(C)CC(O)C1CCN(C(=O)CCc2nnc(-c3ccccc3)o2)CC1 (configuration not stated)	none
CCC(=O)c1ccc(NC(C)=O)cc1O	none
CCOC(=O)CCN1C(=O)[C@@H]2[C@H]3C(=CC[C@H]2C1=O)C(=O)[C@H]1O[C@H]1[C@H]3O	Tau fibril FP inconclusive, Tau ThT inhib 4µM (no result: KDM4E inh)
CN=C(NC#N)Nc1ccc(C2=NNC(=O)C[C@@H]2C)cc1	KDM4E inh inconclusive
Oc1ccc(N=Cc2ccc(-c3cccs3)s2)cc1	TRb-SRC2 inh 32µM, Tau fluor counter inconclusive, Tau fibril FP 14µM, Tau ThT inhib 7.9µM, KDM4E inh inconclusive
CC1Cc2ccccc2N1S(=O)(=O)c1cccc(C(=O)Nc2cccnc2)c1 (configuration not stated)	Tau fibril FP inconclusive (no result: Tau ThT inhib)
COc1ccc2nc(-n3c(O)c(C4=c5ccccc5=NC4=O)[nH]c3=S)sc2c1	Tau fluor counter 8.91µM[quencher], TexasRed fluor inconclusive, Tau fibril FP inconclusive, Tau ThT inhib 2.24µM
CN1C(=O)/C(=C2/C=Cc3ccccc3N2CCCS(=O)(=O)O)SC1=S	Tau ThT inhib 25µM
COc1cc(OC)c(NC(=O)Nc2cccc(OCc3cc(=O)n4ccccc4n3)c2)cc1Cl	Tau fluor counter 6.31µM[quencher], Tau ThT inhib inconclusive (no result: KDM4E inh)
CN=CC1=C(O)c2ccccc2C1=O	none
COc1cccc(/C=N/NC(=O)CC2C(=O)NN=C2C)c1O (configuration not stated)	KDM4E inh 8.91µM
CCOC(=O)c1c(-c2ccc(C)cc2)csc1NC(=O)c1cc(=O)c2cc(C)c(C)cc2o1	none (no result: KDM4E inh)
COc1ccc(OC)c(NC2c3ccccc3C(=O)N2Cc2ccc3c(c2)OCO3)c1 (configuration not stated)	Tau fluor counter inconclusive, Tau ThT inhib inconclusive
COC(=O)C1=C(C)N(Cc2ccc(OC)cc2)C(=O)/C1=C\c1ccco1	Tau fluor counter inconclusive, Tau ThT inhib 25µM
CCCN1C(=O)/C(=C\c2nc3ccccc3c(=O)[nH]2)c2ccccc21	Tau ThT inhib 22µM
COc1ccc(C(=O)NCC2(c3ccccc3)CCOCC2)cc1	none
COc1ccc(CC(=O)Nc2ccc3nc(Nc4cccc(Cl)c4)cc(C)c3c2)cc1OC	Tau fluor counter 2.51µM[quencher], Tau fibril FP inconclusive, Tau ThT inhib inconclusive (no result: KDM4E inh)
COc1cc(/C=C/C(=O)c2c(O)cc(C)oc2=O)cc(OC)c1O	Tau fluor counter inconclusive, Tau ThT inhib 28.2µM, KDM4E inh inconclusive
Cc1ccc(S(=O)(=O)NNC(=O)c2cccs2)c(C)c1	none
O=C(COc1ccccc1-c1ccccc1)Nc1ccc(S(=O)(=O)NCc2ccco2)cc1	none
COC(=O)c1cnc(SCc2ccc(Cl)cc2)n1C	none
CCSc1nnc(NC(NC(=O)c2ccco2)(C(F)(F)F)C(F)(F)F)s1	none
Cc1cc(N)n2ncc(-c3cccc(Br)c3)c2n1	Tau fluor counter 15.8µM[quencher], Tau ThT inhib inconclusive, KDM4E inh inconclusive
COc1cccc(/C=N/NC(=O)c2ccoc2C)c1O	Tau ThT inhib inconclusive, KDM4E inh 14.1µM
O=S(=O)(c1ccc(F)cc1)N1CN(Cc2ccco2)c2nc3ccccc3nc21	Tau fluor counter inconclusive, Tau fibril FP inconclusive, Tau ThT inhib 31.6µM, KDM4E inh inconclusive
CC(=O)NC1=C(N(C)C2CCS(=O)(=O)C2)C(=O)c2ccccc2C1=O (configuration not stated)	Tau fibril FP inconclusive, Tau ThT inhib 25µM
